HEK293 cAMP ctrl: counter-screen for TSHR agonists: cAMP increase in parental HEK293; parental HEK293 CNG cAMP sensor, membrane potential fluorescence; Potency, µM (series often up to 57.1 µM), for inactives: at the top dose activation, usual class: activators; actives 2.5% (n = 73,000); further: % of control where 0% means no effect; nearly all actives have a fitted effect of over 55% in size
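Counterscreen for endogenous-receptor signalling: CNG-channel HEK 293 cells report cAMP rise by membrane depolarization. After 60 min dye equilibration with 100 uM RO 20-1724, compounds incubated 30 min before bottom-read fluorescence at 590 nm.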
Caspase-7 inhib: allosteric or competitive inhibitors of human caspase-7; P55210; recombinant caspase-7, Ac-DEVD-AFC fluorescence rate; Potency, µM (series often up to 57.5 µM), without a hit: at the top dose activity change, negative = inhibition, most hits filed as inhibitors; actives 0.02% (n = 75,000); active means well fitted inhibition curve with a large enough effect in the main read-out, with a control signal flat, not every such curve was filed as active; inconclusive means small, poorly fitted or top-dose-only effect, or a change in a side signal; further: % of control where 0% means no effect
Target sequence (P55210 24-198 limits assumed): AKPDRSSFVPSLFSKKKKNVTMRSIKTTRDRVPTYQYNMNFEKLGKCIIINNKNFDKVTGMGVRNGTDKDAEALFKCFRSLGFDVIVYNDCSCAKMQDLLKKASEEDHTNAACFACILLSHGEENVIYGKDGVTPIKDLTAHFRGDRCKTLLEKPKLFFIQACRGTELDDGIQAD
Target sequence (P55210 207-303 limits assumed): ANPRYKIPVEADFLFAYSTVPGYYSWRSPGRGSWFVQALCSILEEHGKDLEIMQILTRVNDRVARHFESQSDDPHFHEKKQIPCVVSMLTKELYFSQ
Casp1 inh: caspase-1 (human) inhibition, allosteric or competitive; P29466; Caspase-1 enzyme, Ac-WEHD-AFC fluorogenic rate; Potency, µM (doses to about 57.5 µM), for inactives: at the highest dose activity change, negative = inhibition, usual class: inhibitors; actives 0.03% (n = 75,000); AID 900;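 further: plate controls were vehicle for no effect and no substrate for full effect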
Target sequence (P29466 120-297 limits assumed): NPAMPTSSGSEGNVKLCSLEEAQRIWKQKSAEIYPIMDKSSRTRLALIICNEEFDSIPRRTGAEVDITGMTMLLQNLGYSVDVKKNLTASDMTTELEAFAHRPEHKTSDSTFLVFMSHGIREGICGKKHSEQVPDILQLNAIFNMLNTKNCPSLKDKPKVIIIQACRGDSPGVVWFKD
Target sequence (P29466 317-404 limits assumed): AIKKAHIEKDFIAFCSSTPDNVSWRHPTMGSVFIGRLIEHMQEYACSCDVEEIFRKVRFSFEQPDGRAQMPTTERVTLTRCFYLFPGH
TSHR agonist: TSH receptor (human) agonism; HEK293-CNG-TSHR cells (CNG channel as cAMP sensor), membrane potential dye, cAMP; Potency, µM (titrated, usually from 57.1 µM), without a hit: at the top dose activation, most hits filed as activators; actives 0.48% (n = 73,000); AID 926; active means well fitted activation curve with a large enough effect in the main read-out, with a control signal flat, not every such curve was filed as active; inconclusive means small, poorly fitted or top-dose-only effect, or a change in a side signal; inactive means no such curve, though single readings can be large or run the other way; % of control where 0% means no effect;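 further: the control signal comes from parental cells without the receptor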
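HEK 293 cells stably expressing TSHR and a modified CNG channel, with CNG-only parental cells as counterscreen, were preloaded 60 min at room temperature with membrane potential dye containing 100 uM RO 20-1724. Compound exposure was 30 min, and depolarization was read as fluorescence at 590 nm.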
Starred values were filed as active, the others as inactive; u = inconclusive; x = not tested or not shown; [ ] = dose if it differs, or a comment. This is a sample that favours compounds with a hit; in the whole collection about 2.6% have one here. Unless noted, the call rests on the fitted dose curve; in most records, active means well fitted curve in the direction sought with a large enough effect; inconclusive means small, poorly fitted or top-dose-only effect, or another doubt; inactive means no such curve, though single readings can be large; an effect the other way counts as inactive or inconclusive. Potency means the concentration at half of the fitted maximal effect.

SMILES	HEK293 cAMP ctrl	Caspase-7 inhib	Casp1 inh	TSHR agonist
COC(=O)NC(c1cccc(F)c1)[C@@]1(C(=O)OC)CCCC1=O (stereo not given in full)	-4%[11.4 µM]	1%[11.5 µM]	-3%[11.5 µM]	x
COc1ccc(-n2nc(C(=O)Nc3ccc4c(c3)OCO4)c3c4ccccc4n(C)c3c2=O)cc1	16µM*	-1%	-1%	u
O=C(c1noc2c1CCc1ccccc1-2)N1CCCc2ccccc21	25µM*	-3%	-2%	u
COCCCn1c2nc3ccccc3nc2c2c(=O)n(Cc3ccccc3Cl)cnc21	25µM*	-1%	-3%	u
O=C(C1CCCCC1)N(Cc1ccccc1)c1ccccn1	14%	0%	-1%	16%
COC(=O)[C@@]1(Cc2ccc(F)cc2)[C@H]2c3cc(C(=O)N4CCCC4)n(Cc4ccccc4)c3C[C@H]2CN1C(=O)c1ccccc1	u	1%	-1%	u
COc1ccc(CCn2c(N)c(S(=O)(=O)c3cccs3)c3nc4ccccc4nc32)cc1OC	-8%	-1%	-2%	-6%
CC1(C)[C@@H]2CC[C@@]1(CS(=O)(=O)Nc1ccccc1)C(=O)C2	-7%[11.4 µM]	4%[11.5 µM]	-1%[11.5 µM]	-2%[11.4 µM]
COc1cccc(Nc2ncc3nc(-c4cccs4)c(=O)n(Cc4cccs4)c3n2)c1	12%	u	x	2%
CCCCCN=c1ccn(Cc2ccccc2)c2ccccc12	16µM*	2%	1%	u
O=C1CC(c2cccc(Cl)c2)Cc2nc(N3CCN(c4ccccc4)CC3)ncc21 (stereo not given)	u	0%	-1%	u
c1ccc(CCc2ccccc2-c2nc(-c3cccnc3)no2)cc1	u	0%	-2%	u
CCOc1ccccc1N1CCN(S(=O)(=O)CC)CC1	-1%	-3%	0%	5%
COc1ccc(CNC(=O)C(OC(C)=O)c2ccccn2)cc1 (stereo not given)	7.9µM*	2%	-3%	u
COc1cccc(-c2nnc(SCc3ccc(C#N)cc3)n2Cc2ccco2)c1	6.3µM*	0%	-2%	u
CC(C)=C[C@H]1[C@@H](COC(=O)c2ccccc2Cl)C1(C)C	u	3%[11.5 µM]	-2%[11.5 µM]	u
Cc1cccc(N2CCN(c3nnnn3-c3ccccc3)CC2C)c1 (stereo not given)	25µM*	-1%	-1%	u
CCCCC#CC1C=CC(OC(C)=O)C(COC(C)=O)O1 (stereo not given)	5%[11.4 µM]	-2%[11.5 µM]	-1%[11.5 µM]	-3%[11.4 µM]
O=C(O)CCN1C(=O)c2ccccc2C1=O	2%	1%	2%	8%
Cc1ccc(C)c2[nH]c(=O)c(CN(CCN3CCOCC3)Cc3nnnn3CC3CCCO3)cc12 (stereo not given)	u	-1%	-2%	u
CCOC(=O)c1ccc(N2C(=O)c3n[nH]c(C)c3C2c2ccc(O)cc2)cc1 (stereo not given)	3%	2%	0%	29%
O=C(CN1CCc2ccccc2C1)N1CCN(S(=O)(=O)c2ccccc2)CC1	8%	-1%	0%	17%[11.4 µM]
N#C[C@H]1CN[C@H](N)N[C@@H]1N	0%[11.4 µM]	1%[11.5 µM]	-1%[11.5 µM]	1%[11.4 µM]
Cc1cccc2cc(CN(CC3CCCO3)C(=O)c3ccncc3)c(=O)[nH]c12 (stereo not given)	1%	-1%	-3%	-3%
Cc1ccc(N2C(=O)[C@@H]3[C@H](C2=O)C2c4ccccc4C=CN2[C@@H]3C(=O)c2ccco2)c(C)c1 (stereo not given in full)	-14%	u	13µM*	-12%
SMILES	HEK293 cAMP ctrl	Caspase-7 inhib	Casp1 inh	TSHR agonist
CC(C)n1c(C(=O)OCC(=O)NCc2ccc3c(c2)OCO3)cc2sccc21	7.9µM*	-2%	-2%	u
COc1ccc(OC)c(-n2c(SCC(C)=O)nnc2-c2cccc(S(=O)(=O)N(C)C)c2)c1	u	0%	0%	u
CCCCNC(=O)CN1C(=O)C(CC)Oc2ccc(Cl)cc21 (stereo not given)	10µM*	0%	1%	u
COC(=O)[C@@]1(Cc2ccc(F)cc2)[C@H]2c3cc(C(=O)N4CCCC4)n(CCSCCO)c3C[C@H]2CN1C(=O)c1ccccc1	16%	-2%	-3%	11%
O=C(c1nn(Cc2ccccc2)c(=O)c2ccccc12)N1CCN(c2ccccn2)CC1	4µM*	-1%	1%	u
O=C(Nc1ccccc1N1CCN(c2ccccc2)CC1)C1CCCCC1	7.9µM*	1%	0%	u
CO[C@@H]1COC(=O)[C@@H](C)NC(=O)C/C=C\[C@@H](C)[C@H](NS(=O)(=O)c2ccc(C)cc2)COC(=O)[C@H](C)NC(=O)C/C=C\[C@H]1C	-1%[11.4 µM]	0%[11.5 µM]	2%[11.5 µM]	10%[11.4 µM]
CNc1ncnc2c1ncn2[C@@H]1O[C@@H](CO)[C@H](O)[C@@H]1O	-18%	0%	0%	9%
CCS(=O)(=O)NCC(c1cccnc1)N1CCN(c2ccc(F)cc2)CC1 (stereo not given)	4%	0%	1%	4%
CCn1c(SCC(=O)c2cc(OC)ccc2OC)nnc1-c1ccncc1	25µM*	-4%	-2%	u
C#CCCCO/N=C1/C[C@@H](O)[C@@H](O)[C@@H]2[C@H]3C(=O)N(c4ccc(F)cc4F)C(=O)[C@@H]3CC[C@H]12	-4%[11.4 µM]	0%[11.5 µM]	-2%[11.5 µM]	-2%[11.4 µM]
COc1ccc(OCC(O)Cn2c(=N)n(CCN3CCOCC3)c3ccccc32)cc1 (stereo not given)	10%	0%	2%	-4%[11.4 µM]
COc1ccc(-c2csc(N(CC3CCCO3)C(=O)c3ccco3)n2)cc1 (stereo not given)	20µM*	-2%	-3%	u
COC(=O)[C@@]1(Cc2ccc(OC)cc2)[C@H]2c3cc(C(=O)N(C)C)n(Cc4ccc(OC(F)(F)F)cc4)c3C[C@H]2CN1C(=O)c1ccccc1	u	-4%	-3%	u
Cc1nc(NCc2ccco2)c2c3c(sc2n1)CCC3	16µM*	-5%	0%	u
Cc1nc2ccccc2c(=O)n1NCc1cc(Br)cs1	16µM*	2%	3%	u
CCOc1ccc2[nH]c(=O)c(CN(Cc3ccc(C)cc3)C(=O)N3CCCC3)cc2c1	32µM*	3%	-2%	u
CC1=C(C#N)C(C)C2=C(CC(C)(C)CC2=O)N1 (stereo not given)	1%	u	x	7%
OCC1OC([S-])[C@H](O)C(O)C1O.[Au+] (stereo not given in full)	x	u	-15%	x
O=C(OCc1nnc(-c2ccccc2)o1)c1cn(-c2ccccc2)nc1-c1ccccc1	16%	0%	-4%	28%
CCc1c(C)nc(Nc2nc(C)c3cc(OC)ccc3n2)[nH]c1=O	15%	2%	0%	5%

Compound activity: PubChem BioAssay, National Center for Advancing Translational Sciences (NCATS)
